{"source": "PubChem BioAssay AID1259421", "about": "(Broad Institute, 2018)", "note": "Where “and” joins values, the source holds several entries; their conditions need not be identical. Identical values can stand only once. Among all 6,400 compounds or so, about 610 (9.5%) were called active. Rule as the data show it: active = activity change below about -70%; inconclusive = no clear call, values can overlap the other calls; inactive = above that. The full list was thinned out, with actives kept by preference. Some compounds were tested as several samples or in several runs, with calls that do not always agree."}
{"assay": "Toxoplasma gondii ME49Luc growth in HeLa cells, luciferase, no IFN-y, primary screen (AID 1259421)", "conditions": "T. gondii ME49Luc in HeLa, 72 h, stronger effect = lower value, concentration not given here"}
{"smiles": "CC(C)C[C@H](NC(=O)[C@@H](O)[C@H](N)Cc1ccccc1)C(=O)O", "activity change, negative = inhibition": "-0.518% (inactive) and 15% (inactive)"}
{"smiles": "CCCCCCCCc1ccc(CCC(N)(CO)CO)cc1", "activity change, negative = inhibition": "-79.3% (active) and -52.1% (inactive)"}
{"smiles": "CCC(C)C(=O)O[C@H]1C[C@H](O)C=C2C=C[C@H](C)[C@H](CC[C@@H](O)C[C@@H](O)CC(=O)O)C21", "note": "(stereo partly specified)", "activity change, negative = inhibition": "4.96% (inactive)"}
{"smiles": "N[C@](CC1c2ccccc2Oc2ccccc21)(C(=O)O)[C@H]1C[C@@H]1C(=O)O", "activity change, negative = inhibition": "6.02% (inactive)"}
{"smiles": "CC(=O)c1ccc(NS(C)(=O)=O)c(Oc2ccc(F)cc2F)c1", "activity change, negative = inhibition": "22.3% (inactive)"}
{"smiles": "C=CC(=O)Nc1cccc(OC)c1", "activity change, negative = inhibition": "7.29% (inactive)"}
{"smiles": "Clc1ccc(COC(Cn2ccnc2)c2ccc(Cl)cc2Cl)cc1", "note": "(stereo unspecified)", "activity change, negative = inhibition": "-77.4% (active) and -87.9% (active)"}
{"smiles": "CCOc1ccccc1O[C@H](c1ccccc1)[C@H]1CNCCO1", "note": "(racemic)", "activity change, negative = inhibition": "8.34% (inactive)"}
{"smiles": "O=C(NCc1cccc(O)c1)Nc1nc(-c2ccncc2)cs1", "activity change, negative = inhibition": "-70.8% (active)"}
{"smiles": "COc1ccc2c(c1OC)C(=O)OC2[C@H]1c2c(cc3c(c2OC)OCO3)CCN1C", "note": "(stereo partly specified)", "activity change, negative = inhibition": "10.4% (inactive)"}
{"smiles": "CCN(CC)CCN(Cc1ccc(-c2ccc(C(F)(F)F)cc2)cc1)C(=O)Cn1c(SCc2ccc(F)cc2)nc(=O)c2c1CCC2", "activity change, negative = inhibition": "-77.9% (active)"}
{"smiles": "NC(Cn1ccc(=O)n(Cc2ccccc2C(=O)O)c1=O)C(=O)O", "note": "(stereo unspecified)", "activity change, negative = inhibition": "7.15% (inactive)"}
{"smiles": "CC(=O)OCC(=O)[C@@]1(O)CCC2C3CCC4=CC(=O)C=C[C@]4(C)[C@@]3(F)[C@@H](O)C[C@@]21C", "note": "(stereo partly specified)", "activity change, negative = inhibition": "-18.2% (inactive)"}
{"smiles": "C#Cc1cnc2[nH]c(=O)n(C(CC)CC)c2n1", "activity change, negative = inhibition": "0.376% (inactive)"}
{"smiles": "COC(=O)C1[C@H]2C[C@H]3c4[nH]c5ccccc5c4CCN3C[C@@H]2CC[C@@H]1O", "note": "(stereo partly specified)", "activity change, negative = inhibition": "-3.89% (inactive)"}
{"smiles": "Brc1cccc(Nc2ncnc3cc4nc[nH]c4cc23)c1", "activity change, negative = inhibition": "3.71% (inactive)"}
{"smiles": "CC(C)CCNc1ncccc1C(=O)N1CCN(Cc2ccccc2)CC1", "activity change, negative = inhibition": "7.68% (inactive)"}
{"smiles": "Cc1nc(NC(=O)N2CCC[C@H]2C(N)=O)sc1-c1csc(C(C)(C)C)n1", "activity change, negative = inhibition": "17.5% (inactive)"}
{"smiles": "C=CC(=O)Nc1ccc(Cl)cc1", "activity change, negative = inhibition": "16.9% (inactive)"}
{"smiles": "COc1ccc(Cl)cc1NC(=O)Nc1cc(C)nc2ccccc12", "activity change, negative = inhibition": "-81.5% (active) and -81.1% (active)"}
{"smiles": "CCCCCCCCCCCCCCCC(=O)OC[C@H](COP(=O)(O)OCC[N+](C)(C)C)OC(=O)CCCCCCCCCCCCCCC", "activity change, negative = inhibition": "-5.4% (inactive)"}
{"smiles": "COc1cc2c(Oc3ccc(NC(=O)C4(C(=O)Nc5ccc(F)cc5)CC4)cc3F)ccnc2cc1OCCCN1CCOCC1", "activity change, negative = inhibition": "-67.4% (inactive)"}
{"smiles": "O=C(O)CN1CCN(CC(=O)O)CCN([C@H](CO)C(O)CO)CCN(CC(=O)O)CC1.[Gd]", "note": "(stereo partly specified)", "activity change, negative = inhibition": "8% (inactive)"}
{"smiles": "CO/N=C(/C(=O)NC1C(=O)N2C(C(=O)O)=C(CSc3nnnn3C)CSC12)c1csc(N)n1", "note": "(stereo unspecified)", "activity change, negative = inhibition": "8.82% (inactive)"}
{"smiles": "Cc1nc(Cn2cnc3c2c(=O)n(C)c(=O)n3C)no1", "activity change, negative = inhibition": "8.05% (inactive)"}
{"smiles": "O=C1c2ccccc2S(=O)(=O)N1CCCN1CCN(c2ncccn2)CC1", "activity change, negative = inhibition": "6.33% (inactive)"}
{"smiles": "COc1cc(OC)c2c(=O)cc(-c3ccccc3)oc2c1", "activity change, negative = inhibition": "147% (inactive)"}
{"smiles": "CCCCCCCCCCCCC/C=C/[C@@H](O)[C@H](COC1OC(CO)C(OC2OC(CO)C(OC3OC(CO)C(O)C(OC4OC(CO)C(O)C(O)C4O)C3NC(C)=O)C(OC3(C(=O)O)CC(O)C(NC(C)=O)C(C(O)C(O)CO)O3)C2O)C(O)C1O)NC(=O)CCCCCCCCCCCCCCCCC", "note": "(stereo partly specified)", "activity change, negative = inhibition": "8.33% (inactive)"}
{"smiles": "Cc1cc(Oc2ccc3nc(COc4ccc(CC5SC(=O)NC5=O)cc4)n(C)c3c2)cc(C)c1N", "note": "(stereo unspecified)", "activity change, negative = inhibition": "12.3% (inactive)"}
{"smiles": "O=c1[nH]cnc2nc[nH]c12", "activity change, negative = inhibition": "7.14% (inactive)"}
{"smiles": "Cc1cc(C(C)Nc2ccccc2)c2nc(N3CCOCC3)cc(=O)n2c1", "note": "(stereo unspecified)", "activity change, negative = inhibition": "14.5% (inactive)"}
{"smiles": "C=C[C@@]1(C)CC(=O)[C@]2(O)[C@@]3(C)[C@@H](O)CCC(C)(C)[C@@H]3[C@H](OC(=O)CCN(C)C)[C@H](OC(C)=O)[C@@]2(C)O1", "activity change, negative = inhibition": "0.0952% (inactive)"}
{"smiles": "CCC(=O)OCC(=O)[C@@]1(OC(=O)CC)[C@@H](C)CC2C3CCC4=CC(=O)C=C[C@]4(C)C3(F)[C@@H](O)C[C@@]21C", "note": "(stereo partly specified)", "activity change, negative = inhibition": "-0.442% (inactive)"}
{"smiles": "CN(C)c1ccc(O)c2c1C[C@H]1C[C@H]3[C@H](N(C)C)C(=O)C(C(N)=O)C(=O)[C@@]3(O)C(=O)C1C2=O", "note": "(stereo partly specified)", "activity change, negative = inhibition": "-2.37% (inactive) and -2.12% (inactive)"}
{"smiles": "N#Cc1ccc(C(c2ccc(C#N)cc2)n2cncn2)cc1", "activity change, negative = inhibition": "0.399% (inactive)"}
{"smiles": "OCCN1CCN(CC/C=C2/c3ccccc3Sc3ccc(C(F)(F)F)cc32)CC1", "activity change, negative = inhibition": "-74.2% (active)"}
{"smiles": "O=C(NN1C(=O)[C@@H]2[C@@H]3C=C[C@@H]([C@H]4C[C@@H]34)[C@@H]2C1=O)c1ccc(C(F)(F)F)cc1", "activity change, negative = inhibition": "3.93% (inactive)"}
{"smiles": "Ic1cc(-c2ccccc2)ncn1", "activity change, negative = inhibition": "1.75% (inactive)"}
{"smiles": "Nc1ncnc2c1ncn2[C@@H]1O[C@H](C[C@@H](N)CC[C@H](N)C(=O)O)[C@@H](O)[C@H]1O", "activity change, negative = inhibition": "-5.35% (inactive)"}
{"smiles": "O=C(O)c1cc(N=Nc2ccc(O)c(C(=O)O)c2)ccc1O", "activity change, negative = inhibition": "7.94% (inactive)"}
{"smiles": "O=C(O)CCCCN(CCc1ccccc1OCc1ccc(CCc2ccccc2)cc1)Cc1ccc(C(=O)O)cc1", "activity change, negative = inhibition": "10.8% (inactive)"}
{"smiles": "Nc1ncnc2c1c(-c1cnc3[nH]ccc3c1)nn2C1CCCC1", "activity change, negative = inhibition": "-82.4% (active)"}
{"smiles": "CC(C)(S)C(=O)N[C@@H](CS)C(=O)O", "activity change, negative = inhibition": "-3.42% (inactive)"}
{"smiles": "Cc1c(Cn2ccnc2)c2ccccc2n1CCC(=O)O", "activity change, negative = inhibition": "13% (inactive)"}
{"smiles": "COc1cc2ncnc(Nc3cccc(Cl)c3)c2cc1OC", "activity change, negative = inhibition": "-46.3% (inactive)"}
{"smiles": "O=C(C(c1ccccc1)c1ccccc1)N1CCN(CC(O)COc2cccc3ncccc23)CC1", "note": "(stereo unspecified)", "activity change, negative = inhibition": "10.1% (inactive)"}
{"smiles": "CCS(=O)(=O)N(C)C1c2cc(C#N)ccc2OC(C)(C)C1O", "note": "(stereo unspecified)", "activity change, negative = inhibition": "-6.08% (inactive)"}
{"smiles": "CC12CCC3c4ccc(O)cc4CCC3C1C[C@H](O)[C@@H]2O", "note": "(stereo partly specified)", "activity change, negative = inhibition": "-75.1% (active)"}
{"smiles": "Cc1ccc(OCC(O)C(C)NC(C)C)c2c1CCC2", "note": "(stereo unspecified)", "activity change, negative = inhibition": "14.3% (inactive)"}
{"smiles": "Clc1cccc(C=NC=Nc2cccc(Cl)c2)c1", "activity change, negative = inhibition": "-3.22% (inactive)"}
{"smiles": "CC1=C(CC(=O)O)c2cc(F)ccc2/C1=C\\c1ccc(S(C)=O)cc1", "note": "(stereo unspecified)", "activity change, negative = inhibition": "13.1% (inactive) and -5% (inactive)"}
